Assay results from the supplement of paper PMC9135407.
Values joined by “and” are separate entries in the source; they are usually repeats but may differ in a detail not shown here. Equal values may be shown once. Where a name gives a salt, the structure may show the parent alone. Screen size: about 5,800 compounds; about 620 (11%) showed activity. The full list was thinned out, with actives kept by preference. A number with no mark means an inactive call.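 Rule for the calls: active = score above a cut-off or among the top three wells of a plate; in these data no inactive exceeds 0.85.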

Test system: primary human hepatic stellate cells (donor 1)
Assay: scaled lipid accumulation score (0 = DMSO-like, 1 = nortriptyline-like); higher = stronger HSC inactivation (lipid re-accumulation), active = hit call of the paper
Details: 48 h
[1] = library stock concentration: 3.33 mM
[2] = library stock concentration: 10 mM
[3] = library stock concentration: 100 uM
[4] = library stock concentration: 1 mM
[5] = library stock concentration: 80 uM
[6] = library stock concentration: 400 uM
[7] = library stock concentration: 2 mM

Question: What does the source list for `CC(C)(C)C#Cc1cc(N(C(=O)[C@H]2CC[C@H](C)CC2)[C@H]2CC[C@H](O)CC2)c(C(=O)O)s1` [VX-222 (VCH-222, Lomibuvir)]?
Answer: scaled lipid accumulation score [1]: ≤ 0; scaled lipid accumulation score [2]: 0.047

Question: With `Cc1c(O)c(=O)ccn1C` as the compound, how does the “scaled lipid accumulation score” value [2] read?
Answer: Its value is ≤ 0.

Question: Which results are given for `O.O.O.O.O=C([O-])CC(O)(CC(=O)[O-])C(=O)[O-].[Li+].[Li+].[Li+]` [Lithium citrate]?
Answer: scaled lipid accumulation score (library stock concentration: 9.5 mM): ≤ 0; scaled lipid accumulation score [2]: 0.016

Question: With `CCCCC/C=C\C\C=C/C=C/C=C/CC(=O)CCCC(=O)O` [5-Ketoeicosatetraenoic acid] as the compound, how does the “scaled lipid accumulation score” value [3] read?
Answer: Its value is ≤ -0.021.

Question: With `CC(C)NCC(O)COc1ccccc1-n1cccc1` (stereo not given) [Isamoltane hemifumarate] as the compound, how does the “scaled lipid accumulation score” value [2] read?
Answer: Its value is 0.25.

Question: For `CCCCCC=CCC=CCC=CCC=CCCCC(=O)SCC(O)CO` (stereo not given) [Arachidonoyl-1-thio-Glycerol], which “scaled lipid accumulation score” value [4] is on record?
Answer: Its value is 0.021.

Question: What does the source list for `CC(C)(Oc1ccc(Cl)cc1)C(=O)OCCOC(=O)c1cccnc1` [Etofibrate]?
Answer: scaled lipid accumulation score [1]: ≤ 0; scaled lipid accumulation score [2]: ≤ -0.001

Question: With `C[C@@H]1C[C@H]2[C@@H]3CCC4=CC(=O)C=C[C@]4(C)[C@@]3(F)[C@@H](O)C[C@]2(C)[C@@]1(O)C(=O)CO` [Dexamethasone] as the compound, how does the “scaled lipid accumulation score” value (library stock concentration: 5.1 mM) read?
Answer: The value was ≤ -0.006 and ≤ -0.001.

Question: And the “scaled lipid accumulation score” value [2]?
Answer: The value was ≤ 0 and ≤ -0.006.

Question: And the “scaled lipid accumulation score” value (library stock concentration: 12.7 mM)?
Answer: Its value is 0.007.

Question: Which “scaled lipid accumulation score” value [1] does the source give for `C[C@@H]1C[C@H]2[C@@H]3CCC4=CC(=O)C=C[C@]4(C)[C@@]3(F)[C@@H](O)C[C@]2(C)[C@@]1(O)C(=O)CO` [Dexamethasone (DHAP)] here?
Answer: The value was 0.017.

Question: What about the “scaled lipid accumulation score” value [2] of the same compound?
Answer: The value was ≤ 0.

Question: How did the “scaled lipid accumulation score” value (library stock concentration: 5.7 mM) turn out when `CN(C)CC/C=C1/c2ccccc2Sc2ccc(Cl)cc21` [Chlorprothixene hydrochloride] was run?
Answer: Its value is 0.756.

Question: What about the “scaled lipid accumulation score” value [2] of the same compound?
Answer: The value was 0.429 and 0.701.

Question: With `CN(C)CC/C=C1/c2ccccc2Sc2ccc(Cl)cc21` [Chlorprothixene] as the compound, how does the “scaled lipid accumulation score” value [1] read?
Answer: The value was 0.345.

Question: With `CN(C)CCC=C1c2ccccc2Sc2ccc(Cl)cc21` [Chlorprothixene] as the compound, how does the “scaled lipid accumulation score” value [2] read?
Answer: The value was 1.03 (active).

Question: `CN(C)CC/C=C1\c2ccccc2CSc2ccccc21` [Dosulepin hydrochloride] was tested. Which “scaled lipid accumulation score” value did it give?
Answer: The value was 0.845.

Question: How did the “scaled lipid accumulation score” value turn out when `CN(C)CC/C=C1\c2ccccc2Sc2ccc(Cl)cc21.Cl` [Chlorprothixene hydrochloride] was run?
Answer: Its value is 0.902 (active).

Question: How did the “scaled lipid accumulation score” value [2] turn out when `C[C@@H]1O[C@@H]1P(=O)(O)O` [Fosfomycin] was run?
Answer: Its value is ≤ 0.

Question: For `C[C@@H]1O[C@@H]1P(=O)(O)O` [Phosphomycin disodium], which “scaled lipid accumulation score” value [2] is on record?
Answer: The value was ≤ -0.055.

Question: For `CCN1C(=CC(C)=O)Sc2ccc(OC)cc21`, which “scaled lipid accumulation score” value [1] is on record?
Answer: The value was ≤ -0.009.

Question: And the “scaled lipid accumulation score” value [2]?
Answer: The value was ≤ 0.

Question: Which “scaled lipid accumulation score” value [2] does the source give for `CCCCCCCCCCC(C)(C)C(=O)Nc1c(OC)cc(OC)cc1OC` here?
Answer: The value was 0.164 and ≤ -0.001.

Question: `CC/C=C/C/C=C/C/C=C/C/C=C/CCCCC(=O)OC` [Stearidonic Acid methyl ester] was tested. Which “scaled lipid accumulation score” value [4] did it give?
Answer: The value was 0.048.

Question: With `O=C(c1cn(Cc2cncn2Cc2ccc(Br)cc2)cc1-c1cccc2ccccc12)N1CCOCC1` as the compound, how does the “scaled lipid accumulation score” value [1] read?
Answer: Its value is ≤ -0.003.

Question: What about the “scaled lipid accumulation score” value [2] of the same compound?
Answer: The value was 0.723.

Question: How did the “scaled lipid accumulation score” value [2] turn out when `CNCc1ccc(-c2[nH]c3cc(F)cc4c3c2CCNC4=O)cc1.O=P(O)(O)O` [Rucaparib] was run?
Answer: The value was 1.12 (active).

Question: Which results are given for `CNCc1ccc(-c2[nH]c3cc(F)cc4c3c2CCNC4=O)cc1` [Rucaparib]?
Answer: scaled lipid accumulation score [5]: ≤ 0; scaled lipid accumulation score [6]: ≤ 0; scaled lipid accumulation score [7]: 0.588

Question: Which “scaled lipid accumulation score” value [2] does the source give for `CNCc1ccc(-c2[nH]c3cc(F)cc4c3c2CCNC4=O)cc1.O=P(O)(O)O` here?
Answer: Its value is 1.47 (active).

Question: How did the “scaled lipid accumulation score” value [1] turn out when `CNCc1ccc(-c2[nH]c3cc(F)cc4c3c2CCNC4=O)cc1` was run?
Answer: Its value is 0.213.

Question: With `CCCCCCCCCCCCCCCCCCCCCCC(=O)OCC` [Ethyl Tricosanoate] as the compound, how does the “scaled lipid accumulation score” value [4] read?
Answer: The value was ≤ 0.

Question: How did the “scaled lipid accumulation score” value [4] turn out when `CCCCCCCCCSCCCCCCCC(=O)O` [9-Thiastearic Acid] was run?
Answer: The value was 0.031.

Question: For `CN1CCc2nc(C(=O)N[C@@H]3C[C@@H](C(=O)N(C)C)CC[C@@H]3NC(=O)C(=O)Nc3ccc(Cl)cn3)sc2C1` [Edoxaban], which “scaled lipid accumulation score” value [1] is on record?
Answer: The value was ≤ -0.009.

Question: What about the “scaled lipid accumulation score” value [2] of the same compound?
Answer: The value was 0.008.

Question: For `CC(=O)N[C@@H](Cc1c[nH]c2ccccc12)C(=O)O` [Acetyltryptophan], which “scaled lipid accumulation score” value [2] is on record?
Answer: Its value is ≤ 0.

Question: `COc1cc(C(O)C(=O)O)ccc1O` (stereo not given) was tested. Which “scaled lipid accumulation score” value [2] did it give?
Answer: Its value is ≤ -0.036.

Question: For `c1nc(CC2CCNCC2)c[nH]1` [Immepip dihydrobromide], which “scaled lipid accumulation score” value [2] is on record?
Answer: Its value is 0.011.

Question: How did the “scaled lipid accumulation score” value [4] turn out when `CC/C=C/C[C@H](O)/C=C/[C@H]1[C@H](O)CC(=O)[C@@H]1C/C=C\CCCC(=O)O` [17-trans Prostaglandin E3] was run?
Answer: The value was ≤ 0.

Question: With `Cc1cnc(-c2cnc(NCCNc3ccc(C#N)cn3)nc2-c2ccc(Cl)cc2Cl)[nH]1` as the compound, how does the “scaled lipid accumulation score” value [5] read?
Answer: The value was 0.041.

Question: And the “scaled lipid accumulation score” value [6]?
Answer: The value was 0.005.

Question: And the “scaled lipid accumulation score” value [7]?
Answer: The value was 0.182.

Question: And the “scaled lipid accumulation score” value [1]?
Answer: The value was 0.229.

Question: What about the “scaled lipid accumulation score” value [2] of the same compound?
Answer: The value was 0.814.

Question: Which “scaled lipid accumulation score” value [2] does the source give for `Cc1c[nH]c(-c2cnc(NCCNc3ccc(C#N)cn3)nc2-c2ccc(Cl)cc2Cl)n1.Cl` here?
Answer: Its value is 1.08 (active).

Question: Which “scaled lipid accumulation score” value [4] does the source give for `CCCCC[C@H](O)/C=C/[C@H]1C(=O)C[C@H](O)[C@@H]1C/C=C\CCCC(=O)NC(CO)CO` [Prostaglandin D2 serinol amide] here?
Answer: The value was ≤ 0.

Question: `CCCCC/C=C\C/C=C\C/C=C\CC1OC1CCCC(=O)O` (stereo not given) [5,6-Epoxyeicosatrienoic acid] was tested. Which “scaled lipid accumulation score” value [3] did it give?
Answer: The value was ≤ -0.021.

Question: `CC[C@@H]([C@H](C)O)n1ncn(-c2ccc(N3CCN(c4ccc(OC[C@@H]5CO[C@@](Cn6cncn6)(c6ccc(F)cc6F)C5)cc4)CC3)cc2)c1=O` [Posaconazole] [listing 1 of 2 here] was tested. Which “scaled lipid accumulation score” value [1] did it give?
Answer: Its value is 0.134.

Question: With `CC[C@@H]([C@H](C)O)n1ncn(-c2ccc(N3CCN(c4ccc(OC[C@@H]5CO[C@@](Cn6cncn6)(c6ccc(F)cc6F)C5)cc4)CC3)cc2)c1=O` [Posaconazole] [listing 2 of 2 here] as the compound, how does the “scaled lipid accumulation score” value [2] read?
Answer: The value was 0.869 (active).

Question: With `CCC(C)n1ncn(-c2ccc(N3CCN(c4ccc(OCC5COC(Cn6cncn6)(c6ccc(Cl)cc6Cl)O5)cc4)CC3)cc2)c1=O` (stereo not given) [Itraconazole] as the compound, how does the “scaled lipid accumulation score” value (library stock concentration: 2.8 mM) read?
Answer: Its value is ≤ 0.

Question: And the “scaled lipid accumulation score” value [1]?
Answer: The value was 0.492.

Question: What about the “scaled lipid accumulation score” value [2] of the same compound?
Answer: Its value is 0.522.

Question: Which results are given for `CN(C)Cc1c(C(=O)NCCOc2ccc(C(=O)NO)cc2)oc2ccccc12`?
Answer: scaled lipid accumulation score [1]: 0.855 (active); scaled lipid accumulation score [2]: 1.01 (active)

Question: With `COc1ccc(C(=O)NCc2ccc(OCCN(C)C)cc2)cc1OC` as the compound, how does the “scaled lipid accumulation score” value [2] read?
Answer: The value was 0.061 and 0.313.

Question: With `Cc1cc(C)c(N(Cc2ccccc2)S(=O)(=O)c2ccc(OCCNC(=O)c3cc4ccccc4o3)cc2)c(C(=O)NO)c1` as the compound, how does the “scaled lipid accumulation score” value [2] read?
Answer: Its value is ≤ -0.001.
